Assay outcomes: PubChem BioAssay, NMMLSC
Compounds with a hit are over-represented: about 3.5% of the library has one in this group of screens.
BoNT-A LC inh2: blocks Botulinum neurotoxin A light chain protease. inhibition, % at 10 µM. AID 588499. multiplex microsphere protease substrate cleavage, flow cytometry. actives 0.17% (n = 360,000); further: plate controls were buffer without enzyme for full effect and enzyme alone for no effect
Autofluor counter: compound fluorescence in toxin protease inhibitor counterscreen. compound autofluorescence counterscreen, microsphere flow cytometry; stronger effect = higher value. fluorescence intensity (test concentration not listed). actives 3.1% (n = 360,000). AID 624483; in the data active means fluorescence intensity above about 16000; inconclusive means no clear call, values can overlap the other calls
BoNT-F LC inh: blocks Botulinum neurotoxin F light chain protease; Multiplex microsphere protease cleavage assay, flow cytometry; inhibition, % at 10 µM; actives 0.22% (n = 360,000); in the data active means inhibition above about 35%, passing the limit was not always enough; inconclusive means no clear call, values can overlap the other calls; further: plate controls were buffer without enzyme for full effect and enzyme alone for no effect
Anthrax LF inh2: anthrax lethal factor protease inhibition. P15917. multiplex microsphere protease cleavage assay, LF. inhibition, % at 10 µM. actives 0.12% (n = 360,000). AID 588501; further: plate controls were buffer without enzyme for full effect and enzyme alone for no effect
Target sequence (P15917 whole entry, looked up): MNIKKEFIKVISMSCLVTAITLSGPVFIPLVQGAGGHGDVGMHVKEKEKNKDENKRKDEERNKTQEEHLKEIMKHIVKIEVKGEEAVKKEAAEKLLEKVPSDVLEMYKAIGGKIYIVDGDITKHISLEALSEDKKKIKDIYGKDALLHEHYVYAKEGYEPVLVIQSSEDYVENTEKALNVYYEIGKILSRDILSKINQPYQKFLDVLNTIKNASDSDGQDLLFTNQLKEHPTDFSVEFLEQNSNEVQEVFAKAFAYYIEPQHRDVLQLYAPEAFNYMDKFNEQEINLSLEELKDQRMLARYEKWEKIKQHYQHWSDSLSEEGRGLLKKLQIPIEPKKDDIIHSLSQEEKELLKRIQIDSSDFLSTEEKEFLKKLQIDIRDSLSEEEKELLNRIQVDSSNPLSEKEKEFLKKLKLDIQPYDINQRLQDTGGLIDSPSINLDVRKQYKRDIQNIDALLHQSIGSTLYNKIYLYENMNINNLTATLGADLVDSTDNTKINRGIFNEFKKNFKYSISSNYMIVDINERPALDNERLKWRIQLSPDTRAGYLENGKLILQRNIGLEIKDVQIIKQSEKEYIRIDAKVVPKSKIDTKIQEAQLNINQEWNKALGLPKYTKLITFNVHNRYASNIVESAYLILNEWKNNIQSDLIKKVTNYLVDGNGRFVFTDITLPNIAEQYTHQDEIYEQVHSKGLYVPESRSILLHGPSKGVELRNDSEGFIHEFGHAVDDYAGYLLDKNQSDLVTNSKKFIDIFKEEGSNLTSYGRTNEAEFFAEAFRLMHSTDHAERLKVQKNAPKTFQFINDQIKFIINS
Numbers without * were called inactive; u = inconclusive. Unless noted, no stated cut-off is given here; in the data, active means inhibition above about 30%; inconclusive means no clear call, values can overlap the other calls; inactive means below that.

SMILES | BoNT-A LC inh2 | Autofluor counter | BoNT-F LC inh | Anthrax LF inh2
COC(=O)C(NC(=O)C(NC(=O)c1ccccc1)C(C)C)C(C)C (configuration not stated) | 1 | 22539* | 2 | 1
Cc1ccccc1Cn1c(NC2CCCC2)nc2c1c(=O)[nH]c(=O)n2C | -1 | 3837 | u | -2
O=C(Nc1ccc2c(c1)OCO2)N1CCN(C/C=C/c2ccccc2)CC1 | -2 | 17067* | -4 | -2
COc1nc(NC(C)(C)C)nc(Oc2ccc(=O)n(-c3ccccc3)n2)n1 | 0 | 21751* | -1 | 0
Cn1cc(/C=C/C(=O)c2ccccc2)c2ccccc21 | 1 | 6455 | -3 | 3
COc1cccc(CN2CCN(c3cccc(C(F)(F)F)c3)CC2)c1OC | -1 | 16287* | -5 | -5
CCOC(=O)c1cccnc1SC(CC)C(=O)NCc1ccco1 (configuration not stated) | -1 | 24254* | -2 | 0
COc1ccc(-c2csc(-c3cc4ccccc4oc3=N)n2)cc1 | 39* | 2740 | 4 | 16
CCc1ccc(-c2c(C)sc(NC(C)=O)c2C(N)=O)cc1 | -8 | 22107* | -10 | 0
CCOC(=O)N1CCN(C(=S)NCCOC)CC1 | 4 | 18608* | 6 | -3
NC(=O)NC(c1ccccc1)c1ccccc1 | 0 | 10031 | 6 | 1
CS(=O)(=O)N(CC(=O)N1CCOCC1)c1ccc(Cl)cc1 | -1 | 4056 | -12 | -13
Cc1ccc2c(CC(=O)N(C)c3c(N)n(Cc4ccccc4)c(=O)[nH]c3=O)coc2c1 | 1 | 5518 | 4 | -3
COc1cccc(-n2cnnc2SCC(=O)NC2CC2)c1 | 2 | 5161 | 2 | 3
CC(C)OCCCNC(=O)Nc1cccc2ccccc12 | 0 | 4382 | -9 | 5
COc1ccc(NCc2nnc(SCC(=O)c3ccc(C)cc3)o2)cc1 | 0 | 4313 | 5 | -4
CC(C)(C)c1ccccc1OCC(=O)NCCC(=O)O | -3 | 24308* | -4 | -1
CCc1sc(C(=O)NCc2cc(C)n(C)n2)cc1Br | 0 | 8516 | -3 | -4
O=C(Nc1ccccc1F)NC1CCN(Cc2nnnn2Cc2ccc(F)cc2)CC1 | 0 | 23538* | -2 | 1
COc1cccc(C2=NOC(C(=O)Nc3cc(OC)c(OC)c(OC)c3)C2)c1 (configuration not stated) | -3 | 21270* | -3 | -4
COc1ccc(N(CC(=O)Nc2cc(OC)c(OC)cc2C(=O)O)S(=O)(=O)c2c(C)noc2C)cc1 | 1 | 5182 | 5 | 1
O=C(CSc1nnc(CNC(=O)c2cccs2)o1)Nc1ccccc1F | 0 | 4694 | -1 | -3
CC(=O)c1cccc(S(=O)(=O)N2CCC(C(=O)Nc3cccc(C(=O)NC4CC4)c3)CC2)c1 | 4 | 7270 | 8 | -6
COc1ccc(N(CC(=O)NCc2cccc(OC)c2)S(=O)(=O)c2c(C)noc2C)cc1 | 0 | 20088* | 0 | -2
O=C(NN1C(=O)NC2(CCCCC2)C1=O)c1ccc(Cl)s1 | 0 | 3905 | -2 | 6
SMILES | BoNT-A LC inh2 | Autofluor counter | BoNT-F LC inh | Anthrax LF inh2
COCCCNC(=O)CSc1nc2ccccc2c(=O)n1CCCC(=O)NCC1CCCO1 (configuration not stated) | u | 22765* | -1 | -3
COc1ccccc1C(=O)NC(=S)/C=C1/N(C)c2ccccc2C1(C)C | 49* | 2973 | 4 | 25
Cc1nn(-c2ccc(F)cc2)c2sc(C(=O)N3CCCCCC3)cc12 | 2 | 3283 | -4 | 0
CCN1C(=O)/C(=C/C=C2/Sc3ccc4ccccc4c3N2CCO)SC1=S | 63* | 6919 | 36* | 52*
Cc1ccc2c(c1)N(Cc1ccccc1)C(=O)C(C)O2 (configuration not stated) | 0 | 3856 | -2 | -6
Cc1ccn2c(Cc3ccccc3)c(-c3ccc(F)cc3)nc2c1 | 0 | 3487 | 4 | -1
O=C(Nc1c(C(=O)Nc2cccc(F)c2)oc2ccccc12)c1ccc2c(c1)OCO2 | 0 | 8437 | -8 | -5
N#C/C(=C\c1ccc(N2CCOCC2)o1)c1ccccc1 | 0 | 8833 | -1 | -2
COCc1cc(C)nc2sc(C(=O)Nc3ccccc3OC)c(N)c12 | 1 | 3854 | -6 | 5
COCCn1c(Cc2ccccc2)nnc1SCC(=O)N(C)C | 1 | 21939* | 2 | 1
